In all, about 69,000 compounds went through this assay and about 420 (0.61%) showed an effect of 50% or more. Many of the other results were omitted from the sample, so strong results are more common in it than they were.
Biological target: T1, Histidine--tRNA ligase (Leishmania infantum) (UniProt A4I591)
T1 sequence (whole entry): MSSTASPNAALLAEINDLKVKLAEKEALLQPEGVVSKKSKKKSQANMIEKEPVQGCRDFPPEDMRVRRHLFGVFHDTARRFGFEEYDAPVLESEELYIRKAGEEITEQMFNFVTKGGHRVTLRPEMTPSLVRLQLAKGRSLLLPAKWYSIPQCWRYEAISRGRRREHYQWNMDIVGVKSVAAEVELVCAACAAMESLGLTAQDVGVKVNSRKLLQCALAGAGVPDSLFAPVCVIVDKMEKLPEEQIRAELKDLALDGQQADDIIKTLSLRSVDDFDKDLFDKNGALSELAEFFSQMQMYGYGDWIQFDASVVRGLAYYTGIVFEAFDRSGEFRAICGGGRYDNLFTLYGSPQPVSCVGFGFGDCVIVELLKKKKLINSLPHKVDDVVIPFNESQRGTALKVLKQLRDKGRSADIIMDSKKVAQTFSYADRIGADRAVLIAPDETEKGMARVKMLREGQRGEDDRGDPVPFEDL
Test: Leishmania infantum Histidine tRNA synthetase (LdHisRS)
Format: functional
Design: scale not given: in the data most compounds retested in dose-response had high values
Settings: 30 µM

Row | Compound | Percent Effect
1 | Cc1cc(=O)n(C)cc1NC(=O)CC1CCC1 | 75%
2 | O=C(NCc1cccs1)[C@H]1CC[C@@H]2[C@@H](CCN2Cc2ccoc2)O1 | 12.5%
3 | COc1ccc(-n2cc(CNC(=O)c3cc[nH]n3)nn2)cc1 | 31.2%
4 | Cc1cc(C(=O)N2CC[C@@H]3CN(C)S(=O)(=O)[C@@H]3CC2)no1 | 9.62%
5 | CN(C)C[C@H]1OC[C@@H]2CCN(C(=O)Cc3cccs3)C[C@@H]21 | 7.89%
6 | Cn1ccnc1CN1CCN(c2ncnc3ccsc23)CC1 | 11%
7 | CS(=O)(=O)N1C[C@H]2N(c3ncccn3)CCC[C@@]2(C(=O)NCC2CC2)C1 | 6.36%
8 | Nc1cccnc1N1CCN(c2ccccc2)CC1 | 8.33%
9 | CCS(=O)(=O)N1CCC2(CC1)CC[C@@]1(C(=O)N(C)C)CN(C(C)=O)C[C@@H]21 | 12.8%
10 | CCOc1nnc(CN(C)C2CCCN(c3ccc(C)nn3)C2)s1 (stereo not given) | 27%
11 | COc1cccc(N2CCN(Cc3cccc(CCN)c3)CC2=O)c1 | 60.7%
12 | Cn1cc(C(=O)N[C@H]2CN(Cc3nccs3)[C@@H]3CCCO[C@H]23)cn1 | 28.6%
13 | CC(C)CN1C[C@H]2C[C@H](C(=O)N3CCCC3)[C@@H](C1)O2 | 13.2%
14 | COCc1nc2cc(NCc3scnc3C)ccc2o1 | 54.5%
15 | O=C(NCc1ccco1)[C@H]1CC[C@@H]2[C@@H](CCN2Cc2nccs2)O1 | 31.5%
16 | CN1C[C@@H]2CN(C(=O)NCc3cccc(F)c3)CCC[C@]2(C(=O)O)C1 | 6%
17 | CCN1C[C@@H]2CN(C(=O)c3ccsc3)C[C@@H]2C1=O | -28.6%
18 | CNc1cc(C)nc(-c2cc(NC3CCNCC3)nc3[nH]ccc23)n1 | 32.6%
19 | COC(=O)C1CCN(c2cc(C)nc(-c3ccncc3)n2)CC1 | 37.6%
20 | NC(=O)Cn1cc(NC(=O)N2CCC(c3ccccc3)CC2)cn1 | 16.5%
21 | CN(Cc1cccs1)C(=O)c1ccc(=O)n(C)c1 | 11.3%
22 | Cn1cc(NC(=O)N2CCC(c3ccccc3)CC2)ccc1=O | 102%
23 | CCN1C[C@H]2[C@@H](C1)N(S(=O)(=O)c1ccccc1)CC[C@H]2OC | 24%
24 | COc1ccsc1C(=O)Nc1cc(Br)c(=O)n(C)c1 | 109%
25 | CC(C)N(C(=O)Cn1c(-c2ccco2)cc2cccnc21)C(C)C | 20.1%

Row | Compound | Percent Effect
26 | Cc1cc(CN2CCCC2)cc(Oc2ccc3c(c2)CC(CN)O3)c1 (stereo not given) | 12.5%
27 | CCOc1cc(N2CCN(C(=O)c3ccc(OC)cc3)CC2)nc(C)n1 | 5.98%
28 | COCc1nc2cc(NCc3ccncc3)ccc2o1 | 100%
29 | NCC1Cc2cc(-c3cnccn3)cc(Cl)c2O1 (stereo not given) | 11%
30 | COC(=O)c1ccc(OC)c(CN2CCN(CC(C)C)C(=O)C2C)c1 (stereo not given) | 10.8%
31 | COc1ccc(CNC(=O)Nc2ccc(CN3CCOC3=O)cc2)cc1 | 15.2%
32 | CN(C)CCn1c(=O)oc2ccc(NC(=O)CC(C)(C)C)cc21 | 37.9%
33 | COC[C@@]12CC[C@@H](N3CCOCC3)C[C@H]1CCN(c1ncccc1F)C2 | 19.4%
34 | CN(Cc1nccs1)c1nccc(N2CCN[C@H]3CS(=O)(=O)C[C@H]32)n1 | 14.5%
35 | c1csc(N2[C@H](Cn3cncn3)C[C@@H]3CNCC[C@@H]32)n1 | -6.84%
36 | O=C1CCC(C(=O)Nc2ccc(=O)n(Cc3ccc(Cl)c(Cl)c3)c2)N1 (stereo not given) | 95.2%
37 | CC(C)NC(=O)[C@@]12CCO[C@@H]1CCN(Cc1ccco1)C2 | 15.1%
38 | O=C1NC(c2ccccc2)=N[C@@]12CC[C@@H]1CN(Cc3ccncc3)C[C@@H]12 | 25%
39 | CN1CCN(Cc2nnc(C3CCN(C(CO)CO)CC3)n2C)CC1 | 80.7%
40 | CN1CCN(C(=O)[C@@H]2CC[C@@H]3[C@@H](CCN3c3ncccn3)O2)CC1 | 14%
41 | CC(C)OCCCNC(=O)[C@@]12CNC[C@@H]1CN(S(C)(=O)=O)C2 | -3.23%
42 | CCOc1c(CNCCCn2ccnc2)cc(Cl)cc1OC | 10%
43 | COc1ccc(CN2CCCC2)cc1Oc1ccc2c(c1)CC(CN)O2 (stereo not given) | 25.8%
44 | COCCCN1C(=O)CC[C@H]2CN(Cc3ncc[nH]3)CC[C@H]21 | -49.3%
45 | Cc1ncsc1CN1C[C@@H]2COC[C@]2(C(=O)NC2CC(F)(F)C2)C1 | 20%
46 | Cc1nc(C(=O)N2C[C@@H]3CN(S(C)(=O)=O)CCO[C@@H]3C2)cs1 | 8.77%
47 | CN(Cc1ccco1)C(=O)Nc1ccc(=O)n(C)c1 | 102%
48 | c1cc2nccc(CC3CCCN(C4CCOCC4)CC3)c2cn1 (stereo not given) | 22.7%
49 | O=C1CC[C@H](C(=O)Nc2cnn(-c3ccccc3Br)c2)N1 | 7.32%
50 | CN(C)C(=O)CN1CC[C@H]2CN(S(C)(=O)=O)C[C@@H]2C1=O | 15.5%

Row | Compound | Percent Effect
51 | Cn1cc(NC(=O)NCc2ccsc2)ccc1=O | 126%
52 | CN(Cc1ccsc1)C(=O)Nc1ccc(S(C)(=O)=O)cc1 | 11.9%
53 | O=C(Nc1cccnc1)C1Cc2nc(-c3ccsc3)sc2N1CC1CC1 (stereo not given) | 62.5%
54 | CC(C)=CCN1CCN(Cc2nccn2C)[C@H]2CS(=O)(=O)C[C@H]21 | 11.2%
55 | Cc1nccn1CCCn1cncc1-c1ccc2c(c1)CCCN2C | 30.9%
56 | CS(=O)(=O)N1CCC2(CC1)CN(CCn1cccn1)C(=O)CO2 | 65.8%
57 | COc1cc(CNCCn2cc(C)cn2)cc2c1OCCO2 | 9.17%
58 | CCn1nc2c(cc1=O)CN(Cc1nc(CCOC)no1)CC2 | 23.4%
59 | CN1CCCC[C@@H]2[C@H]1[C@@H](c1ccccc1)CCN2C(=O)c1cnccn1 | 25%
60 | O=C1[C@H]2CC[C@H](CN(Cc3ccccc3OC(F)F)C2)N1CC1CC1 | 28.9%
61 | Cc1noc([C@@]23CCO[C@@H]2CCN(C(=O)CCC(C)C)C3)n1 | 5.56%
62 | O[C@@]1(CN2CCN(Cc3ccncc3)CC2)CCCN2CCCC[C@@H]21 | 20%
63 | O=C1CC(c2ccccc2Br)c2sc(N3CCOCC3)nc2N1 (stereo not given) | 87.5%
64 | CCS(=O)(=O)N1CC[C@@H]2[C@H](CC1)N(CC(C)C)CCS2(=O)=O | 10.5%
65 | Cc1nc(CN2CCCC2c2noc(C3CC3)n2)nc2ccccc12 (stereo not given) | 42.2%
66 | Cc1nc(N2CCCC2)nc2c1CCN(C(=O)C1CCC1)CC2 | 51.3%
67 | COCCN1CCN(Cc2ccc(C(C)=O)cc2)[C@H]2CS(=O)(=O)C[C@H]21 | 22.2%
68 | O=C1N(c2cccc(F)c2)Cc2nc(=O)n(Cc3ccc(Cl)cc3)n21 | 9.78%
69 | CCN1C(=O)C[C@@H]2[C@@H]1CCN2S(=O)(=O)c1cccc(C)c1 | 0%
70 | COc1ccc(CC(=O)N2C[C@@H]3COC[C@]3(CN(C)C)C2)cc1 | -47.1%
71 | Cc1ncc2c(n1)CN(CC1CCCCO1)CC2 (stereo not given) | 25.7%
72 | CN(CCCOc1ccccc1Cl)C(=O)CN1CCNC1=O | 24.8%
73 | CCCn1nc2c(cc1=O)CN(Cc1nc(C)c(C)o1)CC2 | 13.2%
74 | COCCN(C(=O)c1ccccn1)c1nc2c(s1)CCc1c-2cnn1C | 101%
75 | CCCn1cc(NC(=O)c2ccncc2)ccc1=O | 104%
